# Bioassay records as filed in PubChem BioAssay.
# AmpC inh no detg = qHTS Inhibitors of AmpC Beta-Lactamase (assay without detergent). P00811. hit rate 0.52% among 330,000. AID 485341, 2010. AmpC nitrocefin hydrolysis, absorbance 480 nm, 0.0001% Triton. Potency, µM (series often up to 57.1 µM), for inactives: at the highest dose activity change, negative = inhibition, hits mostly inhibitors;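 note: plate controls were no compound for no effect and no enzyme for full effect; nearly all actives have a fitted effect of over 20% in size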
#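 20 mM phosphate pH 7.0 + 0.01% (detergent screen) or 0.0001% Triton X-100; 5.3 nM AmpC reagent; cpd preinc 15 min RT; nitrocefin (800 uM stock) to start; A480 q20 s × 4 min; Activity was normalised to no-enzyme and no-compound control wells.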
# SARS PLP yeast = qHTS of Yeast-based Assay for SARS-CoV PLP. S. cerevisiae expressing SARS-CoV PLpro, growth rescue. Potency, µM (series often up to 32.9 µM), for the others: at the top dose activity, positive = growth rescue, most hits filed as activators. hit rate 0.19% among 330,000. AID 485353, 2010; calls by dose curve; note: 0% is about no effect; nearly all actives have a fitted effect of over 55% in size
# AmpC inh detg = qHTS Inhibitors of AmpC Beta-Lactamase (assay with detergent) | AID 485294, 2010 | P00811 | AmpC hydrolysis of nitrocefin, absorbance 480 nm, 0.01% Triton | hit rate 0.041% among 370,000 | Potency, µM (highest dose often 114 µM), inactives show top-dose activity change, negative = inhibition, usual class: inhibitors;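 note: 0% = no-compound wells and -100% = no-enzyme wells; nearly all actives have a fitted effect of over 25% in size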
#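 20 mM phosphate pH 7.0 + 0.01% (detergent screen) or 0.0001% Triton X-100; 5.3 nM AmpC reagent; cpd preinc 15 min RT; nitrocefin (800 uM stock) to start; A480 q20 s × 4 min; Activity was normalised to no-enzyme and no-compound control wells.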
# FBPA Giardia inh = qHTS Assay for Inhibitors of Fructose-1,6-bisphosphate Aldolase from Giardia Lamblia; A8B2U2; purified Giardia FBPA; Potency, µM (doses to about 59.6 µM), for the others: at the highest dose activity, negative = inhibition, usual class: inhibitors; hit rate 0.71% among 290,000; AID 2451, 2010; note: % is set by controls: 0 for no effect and ±100 for the full control effect; nearly all actives have a fitted effect of over 55% in size
# Target sequence (A8B2U2 whole entry, looked up): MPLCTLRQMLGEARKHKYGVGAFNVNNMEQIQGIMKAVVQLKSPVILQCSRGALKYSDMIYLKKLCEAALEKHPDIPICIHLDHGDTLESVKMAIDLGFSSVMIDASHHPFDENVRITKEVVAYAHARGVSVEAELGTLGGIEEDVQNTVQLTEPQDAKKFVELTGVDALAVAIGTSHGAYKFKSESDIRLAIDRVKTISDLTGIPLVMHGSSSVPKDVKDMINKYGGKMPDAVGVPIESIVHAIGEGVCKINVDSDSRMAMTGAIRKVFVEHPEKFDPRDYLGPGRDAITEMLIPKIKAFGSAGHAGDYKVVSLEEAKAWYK
#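 40 nM FBPA preincubated 10 min at RT with compound (up to 57.5 uM final), then substrate plus GAPDH/TPI/NAD/arsenate coupling and diaphorase/resazurin added. Fluorescence read after 20 min at RT, 525/598 nm.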
# Active calls of the source: *; ? = inconclusive; . = no result given; [ ] = remark or other dose. Sampled rows, rich in hits. Any-hit rate of the full collection: about 1.1%. Unless noted, calls come from the whole dose curve; as a rule, active = well fitted curve in the direction sought with a large enough effect; inconclusive = small, poorly fitted or top-dose-only effect, or another doubt; inactive = no such curve, though single readings can be large; an effect the other way counts as inactive or inconclusive. Potency is the fitted concentration of half-maximal effect.
SMILES,AmpC inh no detg,SARS PLP yeast,AmpC inh detg,FBPA Giardia inh
CC(C)C(=O)NC(c1ccc(Cl)cc1Cl)c1ccc2cccnc2c1O (configuration not stated),-23%,?,-18%,?
CCCCn1nc2cc(C(=O)NCc3ccc4c(c3)OCO4)ccc2c1OCC,0.32µM*,-4%,3%,9%
CCc1ccc(NC(=O)c2cc3sc(Cl)cc3n2C)cc1,.,.,56µM*,.
CC(C)(C)C1=CC(=O)C(N2CCOCC2)=CC1=O,-13%,-14%,-13%,1.8µM*
Cc1c(-c2ccccc2)n[nH]c1C(=O)NN,-26%,0%,-19%,1%
O=C(CCSc1ccccc1)Nc1nnc(-c2ccccc2)o1,-36%,0%,-14%,24%
COc1ccc2nc(Nc3nc4cc5c(cc4s3)OCO5)sc2c1,22µM*,-21%,2%,6%
COc1cccc(NC(=O)N[C@@H](Cc2ccccc2)C(=O)O)c1,2.2µM*,-1%,3%,4%
NC(=O)c1c(NC(=O)COC(=O)c2ccc(O)c(Cl)c2)sc2c1CCCC2,16µM*,2%,.,.
COc1ccc(C)cc1NC(=O)NCc1ccco1,-6%[2.29 µM],-1%,-8%,-1%
O=S(=O)(c1ccc(Cl)c(NC(=S)Nc2cccc(O)c2)c1)N1CCOCC1,-34%,9%,2%,-25%
Cc1cc(C)c2nc(NNC(=O)c3ccc(S(=O)(=O)N4CC(C)CC(C)C4)cc3)sc2c1 (configuration not stated),-28%,?,0%,-9%
N#CC1=C2SCN(c3ccccc3)CN2C(=O)CC1c1c(Cl)cccc1Cl (configuration not stated),28µM*,3%,-17%,?
Cc1c2c(c(O)c3c(O)cccc13)C(=O)O[C@H]2C1C(N(C)C)C(O)=C(C(N)=O)C(=O)[C@H]1O (some centres not stated),.,.,.,10µM*
COc1ccc(/C=N/NC(=S)Nc2ccccc2)cc1COc1ccccc1F,14µM*,2%,-4%,-2%
Cc1ccc(O)c(-c2[nH]ncc2C(=O)c2ccc(Br)cc2)c1,5µM*,-3%,-1%,-1%
Cc1ccc(Cc2nc3ccccc3nc2SCC(=O)N2CCCCC2C)cc1 (configuration not stated),.,.,-5%,.
COc1cc(C(=O)ON=C2C=C(C)C(=O)C(C)=C2)cc(OC)c1OC,-18%,-11%,?,?
Cc1cccc2cc(COC(=O)c3ccccc3)c(=O)[nH]c12,-13%,-7%,-11%,0%
CCOc1ccc(NC(=O)CC2C(=O)N(c3cccc(C)c3)C(=O)N2Cc2cccs2)cc1 (configuration not stated),.,.,6%,.
C=CCOc1c(Br)cc(CNc2ccc(NC(=O)C(C)C)c(OC)c2)cc1OCC,76%,1%,-7%,8.9µM*
Cc1nn(C)c(C)c1S(=O)(=O)N(CC(=O)Nc1nccs1)c1ccc(C(C)C)cc1,-6%,23%,1%,1%
COc1cc(C2OC(=O)c3ccccc3S2)cc(OC)c1OC (configuration not stated),-8%,-1%,-3%,11%
CN(CC(=O)Nc1ccc(F)cc1)C(=O)COc1ccccc1Cc1ccccc1,35µM*,-17%,-8%,.
C[C@](N)(Cc1ccc(O)cc1)C(=O)O,.,.,.,2%
SMILES,AmpC inh no detg,SARS PLP yeast,AmpC inh detg,FBPA Giardia inh
Cc1cc(Cl)ccc1OCC(=O)Nc1nc(-c2cccnc2)cs1,-19%,1%,9%,11%
CCc1ccccc1NC(=O)c1sc(-n2nc(C)c(Cc3ccc4c(c3)OCO4)c2C)nc1C,.,.,15%,.
CCC(=O)N1CCc2cc(CNS(=O)(=O)c3cc(Cl)ccc3OC)ccc21,.,.,-5%,.
Cc1ccc2nc(/C(C#N)=C/c3ccc(-c4cccc([N+](=O)[O-])c4)o3)[nH]c2c1,11µM*,2%,-11%,-2%
CC(C)C(=O)Nc1ccc(NC(=O)c2ccc([N+](=O)[O-])cc2Cl)cc1,-7%,6%,?,13%
Cc1ccccc1NS(=O)(=O)c1ccc2[nH]cc(C(=O)NC3CCCCC3)c(=O)c2c1,0%,-5%,?,.
N#CC1CC(c2ccccc2)Nc2cc(Cl)ccc2N1 (configuration not stated),11µM*,-7%,?,17%
O=C1OCCN1C(=O)[C@H]1[C@H](c2ccc(Cl)cc2)C(c2ccccc2)=NN1c1ccccc1,5%,-4%,.,-10%
COC(=O)c1c(NC(=O)C2CC2)sc2c1CCCC2,45µM*,-12%,?,-1%
COc1ccc(S(=O)(=O)N(C)CC(=O)Nc2c(F)cccc2F)cc1,0.14µM*,1%,-1%,-1%
O=c1ccn(-c2cccc(C(F)(F)F)c2)nc1-c1ccn(-c2ccccc2F)n1,121%,7%,-2%,16µM*
Cc1ccc(N2CCN(C(=O)c3cn(C)c4ccc(S(=O)(=O)N5CCCC5)cc4c3=O)CC2C)cc1 (configuration not stated),.,.,-1%,.
Cn1c(=O)c2nc3ccc(NC(=O)C(F)(F)F)cc3nc2n(C)c1=O,.,.,16%,.
O=C(/C=C\c1cn(-c2ccccc2)nc1-c1ccccc1)Nc1nccs1,11µM*,-18%,-14%,2%
O=C1CCC/C(=N\NC(=O)c2ccc(NS(=O)(=O)c3ccc(Br)cc3)cc2)C1,28µM*,7%,-7%,-13%
CCc1ccc(N(C(C)=O)C2C=CS(=O)(=O)C2)cc1 (configuration not stated),0.16µM*,3%,3%,0%
CS(=O)(=O)CC[C@@H](C(=O)NCCc1ccccc1)N1Cc2ccccc2C1=O,.,.,-2%,.
Cc1ccc(NC2=CC(=O)C(=O)c3ccccc32)cc1,-12%,-54%,-10%,5.6µM*
Cc1ccccc1OCCNc1cc(N2CCN(CCO)CC2)ccc1[N+](=O)[O-],109%,-4%,-14%,2%
N#CC1=C(N)OC2=C(CC/C2=C\c2ccccc2)C1c1ccccc1 (configuration not stated),11µM*,-2%,5%,14%
O=C(O)c1cc2nccc(-c3ccco3)n2n1,-8%,-3%,-1%,-8%
